# Results: the supplement of paper PMC4962491
# Values joined by “and” are separate entries in the source; they are usually repeats but may differ in a detail not shown here. Equal values may be shown once. ± gives the standard deviation of the averaged measurements. Over roughly 1,600 compounds, “mitochondrial oxygen consumption rate normalised to cell number, Z score over the library” has its median near 0.065; the lowest 2% begin near -2.2. This is one part of a sample in which the lowest values are shown more often than they occur.
# System: FaDu
# Assay: mitochondrial oxygen consumption rate normalised to cell number, Z score over the library; higher = higher oxygen consumption (negative = OCR reduction)
# Settings: treatment time 24 h; assay medium: 5 mM galactose, 5 mM pyruvate, 4 mM glutamine; 10 µM
# Method: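 Primary screen: FaDu cells were incubated 24 h with Pharmakon 1600 / TDI oncology set compounds at 2 or 10 uM. Mitochondrial-specific OCR (basal minus 2 uM antimycin A) was measured on a Seahorse XF96 in assay medium with 5 mM galactose, 5 mM pyruvate and 4 mM glutamine, then corrected for Hoechst cell number and expressed as a Z score […]. Compounds that cut cell number by >66% were excluded. Two repeats.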
row,SMILES,mitochondrial oxygen consumption rate normalised
1,Oc1ccc2ccccc2c1 [beta-NAPHTHOL],0.778 ± 0.095
2,C/C=C(/C)C(=O)O[C@H]1[C@H](OC(C)=O)[C@@]2(CO)C(CC1(C)C)C1=CCC3[C@@]4(C)CCC(O[C@@H]5O[C@H](C(=O)O)[C@@H](O[C@@H]6O[C@H](CO)[C@@H](O)[C@H](O)[C@H]6O)[C@H](O)[C@H]5O[C@@H]5O[C@H](CO)[C@@H](O)[C@H](O)[C@H]5O)[C@](C)(CO)C4CC[C@@]3(C)[C@]1(C)C[C@H]2O.C/C=C(\C)C(=O)O[C@H]1[C@H](OC(C)=O)[C@@]2(CO)C(CC1(C)C)C1=CCC3[C@@]4(C)CCC(O[C@@H]5O[C@H](C(=O)O)[C@@H](O[C@@H]6O[C@H](CO)[C@@H](O)[C@H](O)[C@H]6O)[C@H](O)[C@H]5O[C@@H]5O[C@H](CO)[C@@H](O)[C@H](O)[C@H]5O)[C@](C)(CO)C4CC[C@@]3(C)[C@]1(C)C[C@H]2O (some centres undefined),0.3 ± 0.096
3,CC(C)NC(=N)NC(=N)Nc1ccc(Cl)cc1,-0.293 ± 0.099
4,N=C(N)NC(=N)NCCc1ccccc1,-1.85 ± 0.1
5,N=C(NCCCCCCNC(=N)NC(=N)Nc1ccc(Cl)cc1)NC(=N)Nc1ccc(Cl)cc1,-3.36 ± 0.16
6,CN(C)c1cnccn1,0.284 ± 0.5
7,CC[C@H]1OC(=O)C[C@@H](O)[C@H](C)[C@@H](O[C@@H]2O[C@H](C)[C@@H](O)[C@H](N(C)C)[C@H]2O)[C@@H](CCN2C[C@H](C)C[C@H](C)C2)C[C@@H](C)C(=O)/C=C/C(C)=C/[C@@H]1CO[C@@H]1O[C@H](C)[C@@H](O)[C@@H](OC)[C@H]1OC,0.2667 ± 0.0014
8,CCCNC(C)C(=O)Nc1ccccc1C (centres undefined),-0.507 ± 1.1
9,CC(C)[C@H](N)C(=O)OCC(CO)OCn1cnc2c(=O)nc(N)[nH]c21 (some centres undefined),1.37 ± 0.77
10,N#Cc1ccc2[nH]cc(CCCCN3CCN(c4ccc5oc(C(N)=O)cc5c4)CC3)c2c1,-0.383 ± 0.58
11,CCN(CC)C(=O)N1CCN(C)CC1,1.02 ± 0.63
12,CCOCCOc1ccccc1C(N)=O,1.14 ± 0.52
13,Cc1c2oc3c(C)ccc(C(=O)N[C@@H]4C(=O)N[C@H](C(C)C)C(=O)N5CCC[C@H]5C(=O)N(C)CC(=O)N(C)[C@@H](C(C)C)C(=O)O[C@@H]4C)c3nc-2c(C(=O)N[C@@H]2C(=O)N[C@H](C(C)C)C(=O)N3CCC[C@H]3C(=O)N(C)CC(=O)N(C)[C@@H](C(C)C)C(=O)O[C@@H]2C)c(N)c1=O,-4.48 ± 0.4
14,CO[C@H]1C[C@H](O[C@@H]2/C(C)=C/C[C@@H]3C[C@@H](C[C@]4(CC[C@H](C)[C@@H](C5CCCCC5)O4)O3)OC(=O)[C@@H]3C=C(C)/C(=N/O)[C@H]4OC/C(=C\C=C\[C@@H]2C)[C@]43O)O[C@@H](C)[C@@H]1O,0.0124 ± 0.37
15,CN(C)CCc1c[nH]c2ccc(C[C@H]3COC(=O)N3)cc12,0.529 ± 0.45
16,CCC(=O)O[C@H](CC(=O)O)C[N+](C)(C)C,-0.676 ± 0.16
17,C[C@]12CCC(=O)C=C1CC[C@@H]1[C@@H]2[C@@H](O)C[C@@]2(C)[C@H]1CC[C@]2(O)C(=O)COP(=O)(O)O,1.06 ± 0.71
18,NCCc1cc[nH]n1,-0.155 ± 0.3
19,CCCCCCOC(=O)NC(=N)c1ccc(NCc2nc3cc(C(=O)N(CCC(=O)OCC)c4ccccn4)ccc3n2C)cc1,0.662 ± 0.54
20,Cc1ncc(COP(=O)([O-])[O-])c(CN(CCN(CC(=O)O)Cc2c(COP(=O)([O-])O)cnc(C)c2O)CC(=O)O)c1O.[Mn].[Na+].[Na+].[Na+],0.342 ± 0.21
21,CCCOc1ccc2[nH]c(NC(=O)OC)nc2c1,0.108 ± 0.53
22,CCCCC(=O)O[C@]1(C(=O)CO)[C@@H](C)C[C@H]2[C@@H]3CCC4=CC(=O)C=C[C@]4(C)[C@@]3(F)[C@@H](O)C[C@@]21C,-0.0902 ± 0.67
23,O=C1CN2Cc3c(ccc(Cl)c3Cl)N=C2N1,1.01 ± 0.66
24,C[C@]12CC[C@@H]3c4ccc(O)cc4C[C@@H](CCCCCCCCC[S+]([O-])CCCC(F)(F)C(F)(F)F)[C@H]3[C@@H]1CC[C@@H]2O (some centres undefined),-2.25 ± 2.2
25,C[C@]12CC[C@@H]3c4ccc(O)cc4CC[C@H]3[C@@H]1C[C@@H](O)[C@@H]2O,-0.347 ± 0.41
26,C[C@]12CC[C@@H]3c4ccc(O)cc4CC[C@H]3[C@@H]1CC[C@@H]2O,-0.551 ± 0.072
27,N=C(N)NS(=O)(=O)c1ccc(N)cc1,-0.417 ± 0.81

row,SMILES,mitochondrial oxygen consumption rate normalised
1,O=C[C@H](O)[C@@H](O)[C@H](O)CO,-0.552 ± 0.11
2,Cc1cc(C(C)(C)CC(C)(C)C)ccc1OCCOCC[N+](C)(C)Cc1ccccc1,-5.95 ± 0.082
3,CC(C)(C)CC(C)(C)c1ccc(OCCOCC[N+](C)(C)Cc2ccccc2)cc1,-6.2 ± 0.063
4,CO[C@H]1C[C@@H]2CC[C@@H](C)[C@@](O)(O2)C(=O)C(=O)N2CCCC[C@H]2C(=O)O[C@H]([C@H](C)C[C@@H]2CC[C@@H](OCCO)[C@H](OC)C2)CC(=O)[C@H](C)/C=C(\C)[C@@H](O)[C@@H](OC)C(=O)[C@H](C)C[C@H](C)/C=C/C=C/C=C/1C,-1.07 ± 0.18
5,C(=C\c1ccccc1)/CN1CCN(C(c2ccccc2)c2ccccc2)CC1,-0.167 ± 0.011
6,COc1ccc2cc(CCC(C)=O)ccc2c1,0.808 ± 0.11
7,O=C(Nc1ccccc1)c1ccccc1O,-0.209 ± 0.021
8,CC1CCCC(C)N1 (centres undefined),-0.441 ± 0.17
9,O=C(CCCCCCCC(=O)NCCO)NCCO,-0.567 ± 0.53
10,Cn1nnnc1SCC1=C(C(=O)O)N2C(=O)[C@@H](NC(=O)[C@H](O)c3ccccc3)[C@H]2SC1,0.376 ± 0.31
11,COCCCOc1ccnc(C[S+]([O-])c2nc3ccccc3[nH]2)c1C (centres undefined),0.0779 ± 0.21
12,CCN(CC)CCOC(=O)C(Cc1cccc2ccccc12)CC1CCCO1 (centres undefined),-0.531 ± 1.6
13,O=C(O)c1cc(O)c2c(c1)[C@H]([C@H]1c3cc(C(=O)O)cc(O)c3C(=O)c3c(O[C@@H]4O[C@H](CO)[C@@H](O)[C@H](O)[C@H]4O)cccc31)c1cccc(O[C@@H]3O[C@H](CO)[C@@H](O)[C@H](O)[C@H]3O)c1C2=O,0.905 ± 0.018
14,CCCCC(=O)OCC(=O)[C@]1(O)Cc2c(O)c3c(c(O)c2[C@@H](O[C@H]2C[C@H](NC(=O)C(F)(F)F)[C@H](O)[C@H](C)O2)C1)C(=O)c1c(OC)cccc1C3=O [valrubicin],-0.0886 ± 0.77
15,COc1cccc2c1C(=O)c1c(O)c3c(c(O)c1C2=O)C[C@@](O)(C(=O)CO)C[C@@H]3O[C@H]1C[C@H](N)[C@@H](O)[C@H](C)O1,-2.82 ± 0.22
16,Cn1nnnc1SCC1=C(C(=O)O)N2C(=O)[C@@H](NC(=O)[C@H](OC=O)c3ccccc3)[C@H]2SC1,0.0513 ± 0.34
17,CC(C)NCC(O)COc1cccc2ccccc12 (racemic),-0.291 ± 0.42
18,CC[n+]1c(-c2ccccc2)c2cc(N)ccc2c2ccc(N)cc21,-2.32 ± 0.27
19,COc1cc(NS(C)(=O)=O)ccc1Nc1c2ccccc2nc2ccccc12,-2.77 ± 0.43
20,CS(=O)(=O)Nc1ccc([N+](=O)[O-])cc1Oc1ccccc1,0.196 ± 0.72
21,CC(=O)Oc1c(C)c(C)c2c(c1C)CCC(C)(CCCC(C)CCCC(C)CCCC(C)C)O2 (stereo not drawn) [alpha-TOCHOPHERYL ACETATE],-0.281 ± 0.21
22,O=C1c2ccccc2C(=O)C1c1ccc(Cl)cc1,0.0788 ± 0.46
23,CC(O)C(=O)[O-].[Na+] (centres undefined),1.11 ± 0.92
24,CC(=O)Nc1ccc(S(=O)(=O)Nc2ccc([N+](=O)[O-])cc2)cc1,1.45 ± 0.4
25,NCCCS(=O)(=O)O,-0.855 ± 0.32
26,C#CCC(Cc1cnc2nc(N)nc(N)c2n1)c1ccc(C(=O)N[C@@H](CCC(=O)O)C(=O)O)cc1 (some centres undefined) [Pralatrexate],0.0598 ± 0.75
27,Nc1ccc(S(=O)(=O)O)cc1.Nc1ccc(S(=O)(=O)O)cc1.[Zn],1.04 ± 0.43

row,SMILES,mitochondrial oxygen consumption rate normalised
1,C[C@@H]1O[C@@H](OC[C@H]2O[C@@H](Oc3c(-c4ccc(OCCO)c(OCCO)c4)oc4cc(OCCO)cc(O)c4c3=O)[C@H](O)[C@@H](O)[C@@H]2O)[C@H](O)[C@H](O)[C@H]1O,-0.575 ± 0.55
2,CC(C)CCC[C@@H](C)[C@H]1CC[C@H]2[C@@H]3CC=C4C[C@@H](O)CC[C@]4(C)[C@H]3CC[C@]12C,-0.87 ± 0.089
3,O=C(c1cccnc1)N1CCOCC1,-0.217 ± 0.94
4,COc1cc(NS(=O)(=O)c2ccc(N)cc2)ncn1,0.47 ± 0.61
5,NCC(O)CC(=O)O (centres undefined),-0.332 ± 0.83
6,CN1C(=O)CC(C)(c2ccccc2)C1=O (centres undefined),-0.314 ± 0.74
7,CCCCCCCCCc1ccc(OCCOCCOCCOCCOCCOCCOCCOCCOCCO)cc1,-3.66 ± 0.45
8,CCCCOc1ccc(CC(=O)NO)cc1,-0.625 ± 0.84
9,CCCCOc1ccc(OCCCN2CCOCC2)cc1,-0.434 ± 0.23
10,CC(=O)Oc1ccccc1C(=O)O,0.27 ± 0.45
11,CC(=O)Nc1ncc([N+](=O)[O-])s1,0.857 ± 0.27
12,CC(=O)Oc1ccccc1C(=O)Nc1ncc([N+](=O)[O-])s1,-2.45 ± 0.1
13,CN(C)[C@@H]1C(O)=C(C(N)=O)C(=O)[C@@]2(O)C(O)=C3C(=O)c4c(O)cccc4[C@@](C)(O)[C@H]3[C@H](O)[C@@H]12,0.305 ± 0.067
14,Cn1c(=O)c2[nH]c(Br)nc2n(C)c1=O,0.142 ± 0.29
15,O=C(CCBr)N1CCN(C(=O)CCBr)CC1,1.32 ± 1.1
16,O=C(CCBr)N1CCN(C(=O)CCBr)CC1 [Pipobroman],-0.527 ± 1.4
17,CCC1(C)OC(=O)N(C)C1=O (centres undefined),0.0479 ± 0.05
18,CN1C(C(=O)Nc2ccccn2)=C(O)c2sc(Cl)cc2S1(=O)=O,-0.183 ± 0.66
19,Oc1c(I)cc(I)c2cccnc12,0.968 ± 0.98
20,O=[N+]([O-])c1ccc(O)c2ncccc12,-2.21 ± 0.14
21,Oc1ccc(Cl)c2cccnc12,0.469 ± 0.61
22,CCCCCCCC/C=C\CCCCCCCC(=O)O.NCCO,-0.00915 ± 0.76
23,CC[C@H]1OC(=O)[C@H](C)[C@@H](O[C@H]2C[C@@](C)(OC)[C@@H](O)[C@H](C)O2)[C@H](C)[C@@H](O[C@@H]2O[C@H](C)C[C@H](N(C)C)[C@H]2O)[C@](C)(O)C[C@@H](C)[C@@H]2N[C@@H](COCCOC)O[C@H]([C@H]2C)[C@]1(C)O,-0.149 ± 0.29
24,CCc1c2c(nc3ccc(OC(=O)N4CCC(N5CCCCC5)CC4)cc13)-c1cc3c(c(=O)n1C2)COC(=O)[C@]3(O)CC,-1.11 and -2.18
25,CC[C@@]1(O)C(=O)OCc2c1cc1n(c2=O)Cc2cc3c(CN(C)C)c(O)ccc3nc2-1,-4.46 ± 0.19
